Bioassay records (PubChem)
CYP2C19 inh: blockers of cytochrome P450 2C19 activity – biochemical, luminescence, ADME assay, primary screen. P33261. actives 21% (n = 96,000). inhibition, % at 5 µM. AID 778, 2007. CYP2C19 Supersomes, luciferin-H EGE luminescence, 30 min;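 active = CYP2C19 inhibition above a set limit at 5 µM in the primary screen, cut at about 50% in these data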
Measles CPE: compounds protecting cells from measles virus cytopathic effect, primary screen, measles RdRp inhibitor project, single point, MLSMR library, absorbance; Measles virus-infected cells, CPE protection; protection (pct of control), % at 4 µM; actives 1.5% (n = 140,000); AID 841, 2007; in the data active = protection mostly above about 24%, no sharp cut-off; inactive = mostly below about 26%
CYP2C9 activ: human CYP2C9 activators, primary screen, biochemical, luminescence. activation factor at 5 µM. Cytochrome P450 2C9 (Homo sapiens), P11712. AID 1024, 2008. actives 1.4% (n = 96,000). recombinant CYP2C9, luciferin-H conversion; stronger effect = higher value; factor 1 = untreated enzyme, 0 = blocked;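 active = activation factor of 2 or more for CYP2C9 at a 5 µM dose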
Target sequence (P11712 whole entry, looked up): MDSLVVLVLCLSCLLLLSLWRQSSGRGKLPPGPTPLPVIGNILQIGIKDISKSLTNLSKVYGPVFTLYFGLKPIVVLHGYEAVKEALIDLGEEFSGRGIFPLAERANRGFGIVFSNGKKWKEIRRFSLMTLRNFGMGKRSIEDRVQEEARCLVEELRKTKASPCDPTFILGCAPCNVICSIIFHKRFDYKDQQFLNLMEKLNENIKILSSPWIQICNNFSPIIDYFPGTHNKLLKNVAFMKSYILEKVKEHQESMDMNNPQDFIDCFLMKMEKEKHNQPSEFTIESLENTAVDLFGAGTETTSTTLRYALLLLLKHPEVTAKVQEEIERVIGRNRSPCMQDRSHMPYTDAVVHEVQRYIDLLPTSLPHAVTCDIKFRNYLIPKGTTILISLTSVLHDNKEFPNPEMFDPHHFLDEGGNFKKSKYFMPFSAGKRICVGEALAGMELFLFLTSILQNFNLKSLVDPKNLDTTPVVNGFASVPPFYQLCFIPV
CYP2C19 act: human CYP2C19 activators, primary screen, biochemical, luminescence; Cytochrome P450 2C19 (Homo sapiens), P33261; recombinant CYP2C19, luciferin-H EGE luminescence; stronger effect = higher value; 0 = fully inhibited enzyme, 1 = untreated enzyme; activation factor at 5 µM; 96,000 tested, under 10 active;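 active = activation factor of at least 2 at 5 µM in the primary screen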
CYP2C9 inh: blockers of cytochrome P450 2C9 activity – biochemical, luminescence, ADME assay, primary screen; P11712; CYP2C9 Supersomes, luciferin-H conversion; inhibition, % at 5 µM; actives 20% (n = 96,000);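 active = blocking of liver enzyme CYP2C9 beyond about 50% at 5 µM, limit read from the data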
Numbers stand for hits; . = inactive; / = not tested or not shown. Compounds with a hit are over-represented: about 22% of the library has one in this group of screens.

SMILES	CYP2C19 inh	Measles CPE	CYP2C9 activ	CYP2C19 act	CYP2C9 inh
Cc1cc(OCC(=O)N2CCc3ccccc3C2)c2c(-c3ccccc3)cc(=O)oc2c1	86.4	.	.	.	96.7
Cc1cc(C)nc(SCCc2ccncc2)n1	73	.	.	.	.
O=[N+]([O-])c1ccc(Cl)c(/C=N/n2c(-c3cccnc3)n[nH]c2=S)c1	/	.	/	/	/
CCC1=NN2C(=N)/C(=C/c3c(C)nn(-c4ccccc4)c3Cl)C(=O)N=C2S1	/	71.3	/	/	/
CCN(CC)c1ccc(/C=C(/C#N)c2nc3ccc(C)cc3[nH]2)c(OC(C)C)c1	60	.	.	.	72
O=C(CSc1nc(C2CC2)nc2ccccc12)N1c2ccccc2Sc2ccc(C(F)(F)F)cc21	.	.	.	.	92
CC(NC(=O)c1ccc2c(c1)OCO2)C1CCCO1 (stereo not drawn)	.	.	.	.	.
COC(=O)c1ccccc1NC(=S)NC(=O)c1ccccc1	56	.	.	.	.
Cn1c(SCC(=O)c2ccccc2)nnc1-c1cccc(N)c1	95	.	.	.	.
COc1ccc(S(=O)(=O)NC(C)C(=O)Nc2cccc(C(C)=O)c2)cc1 (stereo not drawn)	.	.	.	.	64
COc1ccc(S(=O)(=O)NCCc2csc(-c3cccnc3)n2)cc1	93	.	.	.	60
Cc1cccc(C)c1NC(=O)C(c1ccc(Cl)cc1Cl)N1CCCCC1 (stereo not drawn)	.	.	.	.	.
COc1ccc(C=O)cc1COc1ccc(Cl)cc1[N+](=O)[O-]	.	.	.	.	.
CCOC(=O)c1c(NC(=O)c2cccs2)sc(C)c1CC	.	.	.	.	.
COc1ccc(-c2cc(C(=O)NCc3cccnc3)no2)cc1	.	.	.	.	58
CCC(C)(C)NC(=O)C(c1cccc(OC)c1)N(C(=O)c1ccn[nH]1)c1cccc(OC)c1 (stereo not drawn)	74	.	.	.	.
Fc1ccc(Cn2nnnc2CN2CCN(C3CCCC3)CC2)cc1	.	.	.	.	.
CC(C)(C)c1ccc(OCCNC(=S)NC(=O)c2cccnc2)cc1	/	.	/	/	/
CCN(CC)S(=O)(=O)c1cccc(C(=O)N2CC(O)CC2C(=O)OC)c1 (stereo not drawn)	.	.	.	.	.
c1ccc(Cn2nnnc2CN2CCN(c3ncccn3)CC2)cc1	.	.	.	.	93
COc1ccc(CN2C(=O)CN=C2Nc2cc(C)ccc2C)cc1	.	.	.	.	57
O=C(CN1C(=O)NC2(CCCc3ccccc32)C1=O)N1CCc2ccccc2C1 (stereo not drawn)	53.6	.	.	.	59.0
O=C(CSc1nc2ccccc2c(=O)n1NC(=O)Cc1ccccc1)NCc1ccccc1	.	.	.	.	92.8
C=CCNC(=O)C(=O)NCCOc1ccccc1Cl	/	.	/	/	/
N#Cc1c(NC(=O)Cn2c(=O)oc3ccccc32)oc(-c2ccccc2)c1-c1ccccc1	.	.	.	.	75.7
SMILES	CYP2C19 inh	Measles CPE	CYP2C9 activ	CYP2C19 act	CYP2C9 inh
CCCc1ccc(OCc2ccc(C(=O)N3CCN(c4ccccn4)CC3)o2)c(OC)c1	57	.	.	.	57
Clc1nc(-c2n[nH]nc2Cl)n[nH]1	.	.	.	.	.
Cc1cccc(NC(=O)C2CCN(S(=O)(=O)c3cccc4nsnc34)CC2)n1	.	.	.	.	.
COC(=O)C1CCN(C(c2cc(OC)c(OC)c(OC)c2)c2sc3nc(C)nn3c2O)CC1 (stereo not drawn)	.	34.3	.	.	.
O=C(Nc1cccc(C(F)(F)F)c1)c1ccc(Cn2cc(Br)cn2)o1	85	.	.	.	69
CCN(CC)CC(O)COc1ccc2c(c1)OCO2 (stereo not drawn)	.	.	.	.	.
COc1ccc(-c2nc3cnccn3c2Nc2ccc3c(c2)OCO3)cc1	87.6	.	.	.	87.4
CC(C)[C@H](NC(=O)OCc1ccccc1)C(=O)OCC(=O)Nc1c(F)cccc1F	/	.	/	/	/
CC1(C)CC(=NO)CC(C)(C)N1	.	.	.	.	.
COc1cc(OC)c(N2CC34C=CC(O3)C(C(=O)O)C4C2=O)cc1Cl (stereo not drawn)	.	.	.	.	.
COc1ccc(NC(=O)c2cc3c(s2)CCC(C)C3)cc1S(=O)(=O)N1CCOCC1 (stereo not drawn)	/	.	/	/	/
COc1cccc(NC(=O)Cc2cccs2)c1	51.1	.	.	.	.
CC(=O)Nc1ccc(NC(=O)c2ccco2)cc1	.	.	.	.	.
COc1ccc(CNC(=O)CCCNS(=O)(=O)c2cccc3nonc23)cc1	.	.	.	.	.
COc1ccc(CN2C(=O)c3ccccc3C2C(=O)NCc2cccnc2)c(OC)c1 (stereo not drawn)	.	33.4	.	.	.
COC(=O)c1cc(OC)c(OCc2cc(C(=O)OC)oc2C)c(OC)c1	52.5	.	.	.	.
CCOC(=O)c1ccc(NC(=O)Nc2ccc(OC)c(OC)c2)cc1	.	.	.	.	.
CCCOc1cccc(OCCSc2nc(C)cc(=O)[nH]2)c1	.	.	.	.	51
CCOCCCNC(=O)c1ccc2c(c1)N(Cc1ccccc1)C(=O)CS2=O (stereo not drawn)	.	.	.	.	.
Cc1ccc(CSc2nnc(-c3ccncc3)n2C)cc1	73	.	.	.	.
CCOC(=O)Cn1c(=O)oc2cc(S(=O)(=O)N3CCc4ccccc43)ccc21	67	.	.	.	74
S=C(NCc1cccs1)Nc1ccccc1Cl	/	.	/	/	/
C=CCOc1ccc2c(c1)c(S(=O)(=O)c1ccc(C)cc1)cn2COC	89	.	.	.	.
FC(F)(F)c1cccc(NC(=S)Nc2ccc(Cl)cc2Cl)c1	.	.	.	.	.
O=C(C1CCN(S(=O)(=O)c2cccc3nsnc23)CC1)N1CCn2c1nc1ccccc12	.	.	.	.	.
SMILES	CYP2C19 inh	Measles CPE	CYP2C9 activ	CYP2C19 act	CYP2C9 inh
O=C(Nc1cccc(Cl)c1Cl)c1ccncc1	90	.	.	.	69
COc1ccc(S(=O)(=O)N(Cc2ccccc2)Cc2nc3ccccc3c(=O)[nH]2)cc1	55	.	.	.	.
CCC(=O)Nc1ccc(N2CCCCC2)c(C(=O)Nc2ccccc2C)c1	53	.	.	.	.
COC(=O)c1ccccc1N1C(=O)[C@@H]2C(c3ccc(Br)cc3)=NO[C@@H]2C1=O	99	.	.	.	.
O=C(C(Sc1ccccc1)c1ccccc1)N1CCOCC1 (stereo not drawn)	/	.	/	/	/
CCCCn1c(=NC(=O)c2cccnc2)c(C#N)cc2c(=O)n3cccc(C)c3nc21	.	.	.	.	.
CC1CCN(C(=O)CCc2ccc(Oc3cc([N+](=O)[O-])cc([N+](=O)[O-])c3)cc2)CC1	/	.	/	/	/
COc1ccc(C(=O)CSc2nc3nc(C)cc(C)n3n2)cc1OC	.	.	.	.	.
CN(Cc1cc2ccccc2[nH]c1=O)S(=O)(=O)c1ccccc1	79	.	.	.	.
N/C(=N\OC(=O)COc1ccc(Br)cc1)c1ccncc1	/	.	/	/	/
CCN1CCN(Cc2nc3c(c(=O)n(C)c(=O)n3C)n2CCCc2ccccc2)CC1	.	/	.	.	.
